Assay results as given in PubChem BioAssay (NCATS).
Records with an inconclusive call do not appear. A call without a number means that no potency is given here. Calls of active or inactive are those of the source. The call rests on the fitted dose curve; in most records, active means well fitted curve in the direction sought with a large enough effect; inconclusive means small, poorly fitted or top-dose-only effect, or another doubt; inactive means no such curve, though single readings can be large; an effect the other way counts as inactive or inconclusive.

Assay: S16 Schwann cell viability assay (CellTiter-Glo assay) (AID 624031); further: nearly all actives have a fitted effect of over 70% in size
Conditions: S16 rat Schwann cells viability, 24 h; series mostly up to 57.5 µM
Summary of the method: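 Native S16 Schwann cells (rat), serum-containing medium, overnight attachment then 24 h drug exposure at 37 °C/5% CO2. CellTiter-Glo ATP signal; normalized to cell-free and vehicle wells.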
Potency means the concentration at half of the fitted maximal effect.

Row | Compound | Potency
1 | CCC(=O)O[C@H]1CC[C@H]2[C@@H]3CCC4=CC(=O)CC[C@]4(C)[C@H]3CC[C@]12C | inactive
2 | COP(=S)(OC)Oc1ccc(Sc2ccc(OP(=S)(OC)OC)cc2)cc1 | inactive
3 | CN(C)C(=S)SSC(=S)N(C)C | 2.56 µM (active)
4 | C=CCOC(Cn1ccnc1)c1ccc(Cl)cc1Cl (stereo unspecified) | inactive
5 | C[C@H]1C(=O)O[C@@H]2CCN3CC=C(COC(=O)[C@](C)(O)[C@]1(C)O)[C@H]23 | inactive
6 | CCCCCCCCC(=O)NCc1ccc(O)c(OC)c1 | inactive
7 | COP(=O)(OC)OC=C(Cl)Cl | inactive
8 | CCNc1nc(Cl)nc(NCC)n1 | inactive
9 | Oc1c(Br)cc(Br)cc1Br | inactive
10 | Cc1ccc(N=CN(C)C=Nc2ccc(C)cc2C)c(C)c1 | inactive
11 | N#Cc1nn(-c2c(Cl)cc(C(F)(F)F)cc2Cl)c(N)c1S(=O)C(F)(F)F (stereo unspecified) | inactive
12 | CC[n+]1c(-c2ccccc2)c2cc(N)ccc2c2ccc(N)cc21 | inactive
13 | COP(=O)(OC)C(O)C(Cl)(Cl)Cl (stereo unspecified) | inactive
14 | CCCCCCCCCCCC[N+](C)(C)CCOc1ccccc1 | 32.2 µM (active)
15 | O=c1n(Cl)c(=O)n(Cl)c(=O)n1Cl | inactive
16 | CNC(=O)Oc1cccc2ccccc12 | inactive
17 | COCC(=O)N(c1c(C)cccc1C)C(C)C(=O)OC (stereo unspecified) | inactive

Assay: S16 Schwann cell PMP22 intronic element firefly luciferase assay (AID 624032); further: nearly all actives have a fitted effect of over 30% in size
Conditions: S16 rat Schwann cells, PMP22 element FLuc, 24 h; series mostly up to 57.5 µM
Summary of the method: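 Rat S16 Schwann cells stably carrying a PMP22 intronic element-driven Fluc reporter were seeded overnight, then exposed to compounds for 24 h at 37 °C. Luminescence was normalized to PTC124 (positive control) and DMSO (0% activity).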

Row | Compound | Potency
18 | CCC(=O)O[C@H]1CC[C@H]2[C@@H]3CCC4=CC(=O)CC[C@]4(C)[C@H]3CC[C@]12C | inactive
19 | CN(C)C(=S)SSC(=S)N(C)C | 1.44 µM (active)
20 | C[C@H]1C(=O)O[C@@H]2CCN3CC=C(COC(=O)[C@](C)(O)[C@]1(C)O)[C@H]23 | inactive
21 | CCCCCCCCC(=O)NCc1ccc(O)c(OC)c1 | inactive
22 | CCNc1nc(Cl)nc(NCC)n1 | inactive
23 | Oc1c(Br)cc(Br)cc1Br | inactive
24 | Cc1ccc(N=CN(C)C=Nc2ccc(C)cc2C)c(C)c1 | inactive
25 | N#Cc1nn(-c2c(Cl)cc(C(F)(F)F)cc2Cl)c(N)c1S(=O)C(F)(F)F (stereo unspecified) | 10.2 µM (active)
26 | CC[n+]1c(-c2ccccc2)c2cc(N)ccc2c2ccc(N)cc21 | inactive
27 | COP(=O)(OC)C(O)C(Cl)(Cl)Cl (stereo unspecified) | inactive
28 | CCCCCCCCCCCC[N+](C)(C)CCOc1ccccc1 | 25.6 µM (active)
29 | O=C(Nc1ccc(Cl)cc1)Nc1ccc(Cl)c(Cl)c1 | inactive
30 | O=c1n(Cl)c(=O)n(Cl)c(=O)n1Cl | inactive
31 | COCC(=O)N(c1c(C)cccc1C)C(C)C(=O)OC (stereo unspecified) | inactive
